# Pf growth 96h – Primary qHTS for delayed death inhibitors of the malarial parasite plastid, 96 hour incubation. actives 6.9% (n = 320,000). P. falciparum luciferase reporter growth, 96 h. AID 504834, 2011. Potency, µM (top dose mostly 28.7 µM), for inactives: top-dose activity change, negative = inhibition, actives largely listed as inhibitors; further: on the % scale 0 is the no-effect control and ±100 the full control effect
#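 Compounds incubated with erythrocytes infected by luciferase-expressing P. falciparum (2% hematocrit, 0.05% parasitemia final) for 96 hours, 37 C in 5% CO2. Growth inhibition scored as decreased luciferase luminescence.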
# HCV inhibitor – qHTS Assay for Inhibitors of Hepatitis C Virus (HCV); Huh7.5.1 HCVcc-Cre infection, luciferase reporter, 44 h; Potency, µM (titrated, usually from 41.8 µM), without a hit: at the highest dose activity change, negative = inhibition, actives largely listed as inhibitors; actives 3.4% (n = 340,000); further: on the % scale 0 is the no-effect control and ±100 the full control effect
#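 Cells (1,000/well) were plated 4 h before compound, then infected with HCVcc-Cre virus (~0.5 moi). After 44 h further culture, infection was read as luciferase luminescence following a 15 min substrate incubation at room temperature.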
# NS1 function inh – qHTS Assay for Inhibitors of Influenza NS1 Protein Function | Potency, µM (doses to about 46.1 µM), inactives show at the top dose activity, positive = more growth | actives 0.4% (n = 270,000) | AID 2326, 2010; calls by dose curve; further: actives are rising curves; nearly all actives have a fitted effect of over 50% in size
#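 Compounds were scored for reversing the slow growth caused by influenza A NS1 in S. cerevisiae, measured by optical density at 600 nm. Assay medium contained 2% galactose at pH 6.0; NS1-free yeast of the same strain were the positive control.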
# Pf growth 48h – Primary qHTS for delayed death inhibitors of the malarial parasite plastid, 48 hour incubation | AID 504832, 2011 | P. falciparum luciferase growth in erythrocytes, 48 h | Potency, µM (highest dose often 28.7 µM), inactives show at the highest dose activity change, negative = inhibition, usual class: inhibitors | actives 5.9% (n = 310,000); further: on the % scale 0 is the no-effect control and ±100 the full control effect
#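 Cell-based growth assay: transgenic P. falciparum expressing firefly luciferase, cultured in red cells within RPMI 1640 containing 0.5% w/v Albumax, 24 mM bicarbonate and gentamycin. A drop in luciferase activity indicates inhibition.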
# AMA1 RON2 block – qHTS for Inhibitors of AMA1-RON; Towards Development of Antimalarial Drug Lead: Primary Screen | Plasmodium falciparum AMA1 (3D7) - RON2 peptide interaction | AlphaScreen AMA1-biotinylated RON2 peptide binding | Potency, µM (top dose mostly 58.2 µM), for inactives: at the highest dose activity change, negative = inhibition, most hits filed as inhibitors | actives 0.2% (n = 360,000) | AID 720542, 2013;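 further: 0% = vehicle wells and -100% = peptide control; nearly all actives have a fitted effect of over 45% in size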
#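 AMA1 (3D7) with his tag at 25 nM final met compounds first, then biotinylated RON2 peptide at 25 nM; detection used donor plus acceptor beads, 10 µg/mL apiece, read by AlphaScreen after 30 min at room temperature.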
# SARS PLpro yeast – qHTS of Yeast-based Assay for SARS-CoV PLP | S. cerevisiae expressing SARS-CoV PLpro, growth rescue | Potency, µM (titrated, usually from 32.9 µM), without a hit: top-dose activity, positive = growth rescue, most hits filed as activators | actives 0.19% (n = 330,000) | AID 485353, 2010; calls by dose curve; further: 0% is about no effect; nearly all actives have a fitted effect of over 55% in size
# Active calls of the source: *; ? = inconclusive; nt = no result given; [ ] = remark or other dose. An excerpt weighted towards active compounds, which were near 12% of everything screened. Unless noted, the call rests on the fitted dose curve; in most records, active means well fitted curve in the direction sought with a large enough effect; inconclusive means small, poorly fitted or top-dose-only effect, or another doubt; inactive means no such curve, though single readings can be large; an effect the other way counts as inactive or inconclusive. Potency means the concentration at half of the fitted maximal effect.
SMILES,Pf growth 96h,HCV inhibitor,NS1 function inh,Pf growth 48h,AMA1 RON2 block,SARS PLpro yeast
CC1CN(CCOc2ccc([N+](=O)[O-])cc2)CC(C)O1 (configuration not stated),-12%,-10%,-2%,32%,-15%,2%
O=C(Nc1oc2ccccc2c(=O)c1-c1ccc(Cl)cc1)c1ccco1,9%,-10%,-63%,11%,1%,nt
CCOC(=O)c1nn(-c2ccccc2)c(=O)c(C#N)c1C,15µM*,20%,-4%,nt,18%,6%
O=c1[nH]c(C2CCN(S(=O)(=O)c3cccc(Cl)c3)CC2)nc2c1nnn2Cc1ccccc1,21%,14%,25%,?,-12%,5%
COc1cc(CNc2ccc(S(N)(=O)=O)cc2)ccc1OCC(=O)NC1CCCCC1,1%,-24%,3%,-24%,4%,-1%
O=C(COC(=O)CCc1ccc(S(=O)(=O)N2CCOCC2)cc1)NCc1ccccc1,28%,4%,nt,18%,14%,1%
CCN(CC)c1ccc(C(NC(=O)C(C)C)c2ccc3cccnc3c2O)cc1 (configuration not stated),nt,nt,nt,nt,-15%,nt
COc1ccccc1Nc1nc(-c2sc(NC(=O)c3cccc(Cl)c3)nc2C)cs1,9.3µM*,nt,5%,?,nt,-1%
Cc1ccc(S(=O)(=O)/N=C(\CCl)N2CCOCC2)cc1,?,10µM*,-15%,13µM*,3%,-34%
Cc1ccsc1/C=N/NC(=O)c1cc(-c2ccncc2)nc2ccccc12,?,?,23%,?,-1%[11.6 µM],-9%
CC1Cc2nc(SCC(=O)Nc3ccc(F)cc3F)n(C)c(=O)c2S1 (configuration not stated),?,-10%,-118%,6.6µM*,-5%,5%
CCC(C)NC(=O)[C@H](CSCc1ccccc1)N1Cc2ccccc2C1=O (some centres not stated),10µM*,-4%,-26%,-7%,-7%,-3%
COCCN1C(=O)C(=O)/C(=C(/O)c2ccc(S(=O)(=O)N3CCOCC3)cc2)C1c1cccc([N+](=O)[O-])c1 (configuration not stated),-4%,18%,3%,13%,-18%,10%
O=C(Cc1ccccc1)NC(c1ccco1)c1c(O)ccc2ccccc12 (configuration not stated),5%,?,0%,?,-7%,-2%
c1ccc(CN2CCN(c3nc(-c4ccccc4)nc4ccccc34)CC2)cc1,nt,-18%,3%,3.3µM*,?,7%
Cn1c(SCC(=O)N2CCN(c3ccccc3)CC2)nnc1-c1ccncc1,12µM*,14%,-6%,-26%,5%,6%
COc1ccc(C)cc1NC(=O)/C=C/c1ccc(OC)c(S(=O)(=O)N2CCOCC2)c1,5.2µM*,?,nt,9.3µM*,-11%,-11%
[Cl][In]([Cl])[Cl],6.7µM*,nt,nt,7.6µM*,nt,nt
O=C(CCCCCNc1nc(=S)[nH]c2ccccc12)NCCc1c[nH]c2ccccc12,31%,20µM*,-11%,?,45%,-2%
CCN1CCN(C(c2ccccc2)c2nnnn2Cc2ccc(OC)cc2)CC1 (configuration not stated),5.2µM*,-27%,nt,1%,0%,-1%
Cc1nnc(C)c2c(C)n(-c3ccc(Cl)c(N)c3)c(C)c12,13µM*,?,2%,-28%,-4%,-4%
O=C(Cc1ccc([N+](=O)[O-])cc1)N1CCCCCC1,?,-8%,nt,-8%,-3%,4%
Cc1cc(SCC(=O)NCC2CCCO2)nc2ccccc12 (configuration not stated),1%,6%,0%,3%,-20%,2%
CC1CC(C)CN(CCOc2cccc(Cl)c2Cl)C1 (configuration not stated),-9%,?,-10%,?,-9%,-16%
CCOC(=O)C(NC(=O)c1ccccc1)=C(C)C,-6%,1%,9%,nt,2%,2%
SMILES,Pf growth 96h,HCV inhibitor,NS1 function inh,Pf growth 48h,AMA1 RON2 block,SARS PLpro yeast
Cc1ccc(C)c(N2N=C(C(=O)OCC(=O)N(C)c3ccccc3)CCC2=O)c1,16%,30%,nt,?,25%,-5%
COc1ccc(NC(=O)c2ccc(C(=O)c3ccccc3)o2)cc1,36%,-6%,-10%,7.4µM*,17%,3%
COc1ccc2nc(NC(=O)CSc3nnnn3C3CCCCC3)sc2c1,-9%,-4%,-47%,4%,-5%,nt
CCCCC(=O)N1C/C=C\C(c2ccc(OC)cc2)N(Cc2ccc(F)cc2)C(=O)[C@H]1Cc1ccccc1 (some centres not stated),10µM*,?,-32%,12µM*,0%,-7%
CC(=O)c1c(C)[nH]c(C(=O)/C(C#N)=C/c2cccc(C)c2)c1C,-13%,?,21%,-8%,8%,2%
Cc1cc(C)cc(-n2c(N)c(C(=O)Nc3c(C)n(C)n(-c4ccccc4)c3=O)c3nc4ccccc4nc32)c1,2.9µM*,?,14%,12%,-7%,-22%
Cc1n[nH]c(C)c1CCNC(=O)C1CCC(=O)N(CCc2cccc(F)c2)C1 (configuration not stated),?,11%,2%,24%,5%,1%
CCCCCCSc1ccc([C@@H]2[C@H]3C(=O)N(CC)C(=O)[C@H]3[C@]3(C(=O)OC)CCCN23)cc1,10µM*,-1%,nt,?,-6%,-1%
COc1ccc2nc3cc(Cl)ccc3c(Nc3cc(CN4CCCC4)c(O)c(CN4CCCC4)c3)c2n1,?,nt,-17%,0.052µM*,nt,-16%
O=C(COc1ccc(Cl)cc1Br)N1CCN(c2ncccn2)CC1,?,?,nt,?,-16%,1%
CC(=O)Nc1ccc(N=NN2CCOCC2)cc1,39%,9%,nt,17%,-2%,11µM*
COc1ccc(CNc2nc3ccccc3n2C(C)C)c(O)c1,?,?,6%,12µM*,-11%,-1%
CCN1CCN(c2ccc(Nc3ccnc4ccccc34)cc2)CC1,?,11µM*,nt,0.66µM*,-3%,2%
O=C(CSc1nccc(=O)[nH]1)NCc1ccco1,13%,6%,-3%,21%,-11%,10%
